# High-throughput results from PubChem BioAssay.
# Rows were chosen to be rich in hits. Some 2.4% of all compounds tested hit in one or more screens of this group.
# TMEM16A act: TMEM16A chloride channel activators or potentiators, primary screen, cell-based, HTS | HEK293 TMEM16A/YFP-H148Q/I152L, iodide quench fluorescence; stronger effect = lower value | B-score at 10 µM | 340,000 tested, 0.3% active | AID 623877, 2012;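 active = fluorescence-ratio B-score plate-corrected deviation score at least 3 library SD below zero, with starting fluorescence score within 5 deviations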;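 note: channel opened by trigger with iodide after compound preincubation; score built on the fluorescence ratio of max minus min over baseline; more negative score means more quench and so TMEM16A activation or potentiation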
# Target sequence (Q8BHY3 whole entry, looked up): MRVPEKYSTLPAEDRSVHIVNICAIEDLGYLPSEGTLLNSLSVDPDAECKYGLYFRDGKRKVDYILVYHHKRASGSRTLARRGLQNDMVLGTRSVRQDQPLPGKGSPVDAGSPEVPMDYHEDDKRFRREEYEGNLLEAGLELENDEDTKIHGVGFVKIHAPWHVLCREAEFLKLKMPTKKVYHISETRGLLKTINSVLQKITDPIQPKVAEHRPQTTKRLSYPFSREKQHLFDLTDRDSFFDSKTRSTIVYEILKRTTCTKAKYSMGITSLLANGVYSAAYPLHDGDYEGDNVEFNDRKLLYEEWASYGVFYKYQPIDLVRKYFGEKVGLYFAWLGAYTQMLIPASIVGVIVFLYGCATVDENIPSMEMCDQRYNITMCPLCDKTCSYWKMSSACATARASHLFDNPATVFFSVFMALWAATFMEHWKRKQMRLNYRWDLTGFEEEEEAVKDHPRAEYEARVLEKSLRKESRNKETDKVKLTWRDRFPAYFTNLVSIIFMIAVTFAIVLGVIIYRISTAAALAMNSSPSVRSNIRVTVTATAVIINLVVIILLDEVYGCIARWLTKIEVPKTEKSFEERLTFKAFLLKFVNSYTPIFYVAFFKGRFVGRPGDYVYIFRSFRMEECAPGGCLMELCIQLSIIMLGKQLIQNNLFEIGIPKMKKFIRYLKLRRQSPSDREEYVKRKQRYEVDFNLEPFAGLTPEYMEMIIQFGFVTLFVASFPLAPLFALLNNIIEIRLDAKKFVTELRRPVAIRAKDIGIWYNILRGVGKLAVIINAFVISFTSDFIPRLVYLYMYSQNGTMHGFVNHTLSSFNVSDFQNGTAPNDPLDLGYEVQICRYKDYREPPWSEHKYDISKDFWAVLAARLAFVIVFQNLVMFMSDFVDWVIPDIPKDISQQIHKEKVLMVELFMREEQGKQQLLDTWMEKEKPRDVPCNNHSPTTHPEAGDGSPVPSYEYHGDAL
# TLR9-MyD88 block: inhibitors of TLR9-MyD88 association in cells, primary screen, cell-based, CHO, BLA complementation, fluorescence; inhibition, % at 4.98 µM; CCF4 FRET ratio; 340,000 tested, 0.21% active;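 active = inhibition above the mean over all tested compounds plus 3 SD, cut at about 21% in these data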;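 note: 0% = DMSO only wells and 100% = clavulanate BLA inhibitor control wells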
# NOD2 RIPK2 PPI: NOD2-RIPK2 binding disruptors in cells, primary screen, fluorescence, CHO cells, BLA complementation | 360,000 tested, 0.38% active | CCF4 ratio | inhibition, % at 4.98 µM; in the data active = inhibition above about 21%;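 note: 0% = vehicle only and 100% = reference blocker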
# TMEM16A inh: TMEM16A chloride channel inhibitors, primary screen, cell-based, HTS; Anoctamin-1 (Mus musculus), Q8BHY3; HEK293 TMEM16A/YFP iodide influx fluorescence, ionomycin; normalized B-score (activity score, 25-100; higher = stronger inhibition) at 10 µM; 310,000 tested, 1.2% active; AID 588511, 2011;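 active = ratio plate-corrected score three or more library SD toward inhibition, starting fluorescence score within five deviations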;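 note: score derived from kinetic fluorescence span divided by baseline fluorescence per well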
# m5-HT2A agonist: mouse Htr2a agonists via beta-arrestin recruitment, primary screen, cell-based, luminescence. 5-hydroxytryptamine receptor 2A (Mus musculus), P35363. CHO-K1 mHTR2A beta-arrestin complementation; percent of 30 µM serotonin response. activation, % at 7.6 µM. 360,000 tested, 0.66% active. AID 624169, 2012;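 active = activation above a run cutoff, the mean activation of all tested compounds plus 3 SD, cut at about 14% in these data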;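 note: 0% = plate median of compound wells and 100% = 30 µM serotonin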
# TLR4-MyD88 BLA: inhibitors of TLR4-MyD88 association in cells, primary screen, cell-based, HeLa CL3-4, BLA complementation, FRET ratio; Toll-like receptor 4 (Homo sapiens) + Myeloid differentiation primary response protein …; HeLa CL3-4 TLR4/MyD88 BLA complementation; inhibition, % at 8.4 µM; 200,000 tested, 0.18% active; in the data active = inhibition above about 25%;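 note: 0% = vehicle and 100% = reference inhibitor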
# TMEM16A reconf: TMEM16A chloride channel inhibitors, confirmation, cell-based, re-confirmation | shares compounds with TMEM16A inh | HEK293 TMEM16A/YFP-H148Q, iodide quench fluorescence; ionomycin added to raise cell calcium | inhibition, % at 10 µM | 2,300 tested, 39% active | AID 652189, 2013;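 active = mean duplicate percent inhibition, scaled so buffer wells are 0 and the reference blocker 100, over three buffer SD above buffer mean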
# HEK293 Ca mobil: calcium mobilization in TMEM16A/YFP HEK293 cells, confirmation, counter-screen for TMEM16A inhibitor project. shares compounds with TMEM16A inh. 2,300 tested, 2% active. Fluo4 calcium mobilization. calcium response (% of ionomycin), % at 10 µM;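 active = duplicate-averaged calcium signal over 20% of the ionomycin maximum, relative to buffer baseline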;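 note: each well's signal is peak minus trough fluorescence divided by its pre-addition baseline; 0% = buffer wells and 100% = ionomycin wells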
# YFP-HEK293 quench: iodide YFP quench changes in parental YFP-HEK293, counter-screen for TMEM16A inhibitor project, cell-based; ionomycin; AID 652233, 2013; YFP ratio F(max-min)/F0 at 10 µM; shares compounds with TMEM16A inh; 2,300 tested, under 10 active;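 active = yellow fluorescent protein signal ratio exceeding the buffer control mean by over 5 SD of those controls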;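 note: ratio is mean of duplicate wells from kinetic YFP trace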
# ClC-1 rat inh: ClC-1 chloride channel inhibition, selectivity assay for TMEM16A inhibitor project, cell-based, voltage-dependent ClC-1 | 2,300 tested, under 10 active | ratio percent, % at 10 µM | CHO ClC-1-YFP, iodide influx fluorescence quench; iodide control reads 0, buffer control 100 | shares compounds with TMEM16A inh | AID 652236, 2013;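 active = duplicate-mean ratio percent above the mean of iodide-only control wells, which defines zero, plus 5 of their SD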;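 note: higher percent means stronger block of ClC-1 iodide influx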
# * marks the source's active call; other numbers are inactive results; i = inactive; . = no result given.
SMILES,TMEM16A act,TLR9-MyD88 block,NOD2 RIPK2 PPI,TMEM16A inh,m5-HT2A agonist,TLR4-MyD88 BLA,TMEM16A reconf,HEK293 Ca mobil,YFP-HEK293 quench,ClC-1 rat inh
Cc1ccccc1Nc1nc(NCc2ccco2)c2ccccc2n1,i,0,6,25*,-12,9,32%*,i,-1.2,-7
CCOc1ccc(Cc2c(Cl)nc(SC)nc2N(C)C)cc1,i,6,9,25*,-5,-11,i,i,-1.3,-12
Cn1c(=O)n(C)c2cc(NS(=O)(=O)c3ccc4c(c3)CCCC4)ccc21,i,9,-6,i,1,-20,.,.,.,.
Cc1cc(C)c2sc(N(CCCN(C)C)C(=O)c3ccc(S(=O)(=O)N4CCCc5ccccc54)cc3)nc2c1,i,0,11,i,-12,.,.,.,.,.
CCOc1cc(CNCCO)cc(Br)c1OCc1ccccc1Cl,i,3,-7,25*,-7,3,i,i,-1.2,-18
O=[N+]([O-])c1ccc(N2CCN(C(=S)NC3CCCCC3)CC2)cc1,i,-9,-2,25*,6,-10,i,i,-0.99,-21
CCOC(=O)C1(C)CCCN(C(=O)c2c(F)ccc(C)c2F)C1 (configuration not stated),.,.,2,.,1,.,.,.,.,.
COc1ccc(CCNC(=O)N2c3ccccc3Sc3ccccc32)cc1,i,-3,-4,100*,-6,-9,53%*,i,-0.87,-14
CC(C)C(c1nnnn1Cc1ccc(F)cc1)N1CCN(C2CCCCC2)CC1 (configuration not stated),i,-4,5,i,5,-3,.,.,.,.
COc1cc2c(cc1OC)C(O)C(O)(CO)C(C(=O)O)C2c1cc(OC)c(OC)c(OC)c1 (configuration not stated),i,-3,-1,.,-2,.,.,.,.,.
Cc1cccc(-n2ccnc2SCC(=O)Nc2nccs2)c1C,i,2,9,i,-2,2,.,.,.,.
OCCC1CN(CC#Cc2ccccc2)CCN1Cc1ccccc1F (configuration not stated),i,4,7,i,-6,.,.,.,.,.
FC(F)(F)c1nc(N2CCCC2)ncc1-c1nnnn1-c1ccc(Cl)cc1,i,-3,-7,25*,4,-1,i,i,-1.1,-20
Cc1nn(C)c(C)c1S(=O)(=O)N(CC(=O)Nc1ccccn1)c1ccc(C(C)C)cc1,i,-7,-4,i,-5,8,.,.,.,.
CC1CCC(NC(=O)CCS(=O)(=O)c2ccc3c(c2)NC(=O)CS3)CC1 (configuration not stated),i,-7,-5,25*,1,.,i,i,-1,-1
CC(C)(C)OC(=O)C[C@H]1C/C=C\C[C@H](CC(=O)N(CCO)Cc2ccccc2)C(=O)N[C@H](C(C)(C)C)COC1=O,i,-6,-3,.,-5,.,.,.,.,.
Cn1c(=O)c2c(nc(NCCCO)n2C/C=C/c2ccccc2)n(C)c1=O,i,-1,0,100*,-1,-20,i,i,-1.1,-6
O=C(NC(Cc1ccccc1)c1ccc2c(c1)OCCCO2)c1ccc(F)cc1 (configuration not stated),i,-5,-5,25*,-2,-9,i,i,-1,-2
CC1=CC(C)(C)N(S(=O)(=O)c2ccc(C)cc2)c2ccccc21,i,1,0,100*,-4,14,i,i,-0.94,-16
COC(=O)C(C)(C)ONC(=O)Nc1ccccc1Br,i,-2,2,25*,5,12,i,i,-1.1,-12
O=C(CSc1nc(-c2ccccc2)c(-c2ccccc2)[nH]1)Nc1ccc2c(c1)OCO2,i,5,2,i,-3,-1,.,.,.,.
CCOC(=O)C1=CN(Cc2cccc(-c3cccnc3)c2)S(=O)(=O)N(CC)C1C (configuration not stated),i,-6,11,.,5,.,.,.,.,.
CCOC(=O)c1c(NC(=O)CSc2nnc(-c3ccccc3)o2)sc(C(C)=O)c1C,i,-8,-4,i,1,-2,.,.,.,.
COc1ccccc1CNC(=O)c1cc(S(=O)(=O)N2CCCCC2)c[nH]1,i,-3,-9,i,12,.,.,.,.,.
CCCCOc1ccc2c(C)cc(=O)oc2c1OCCCC,i,8,-2,100*,-2,-1,i,i,-1.3,-10
SMILES,TMEM16A act,TLR9-MyD88 block,NOD2 RIPK2 PPI,TMEM16A inh,m5-HT2A agonist,TLR4-MyD88 BLA,TMEM16A reconf,HEK293 Ca mobil,YFP-HEK293 quench,ClC-1 rat inh
C=CCNC(=S)NNC(=O)COc1ccc(Br)cc1,i,-1,-4,i,5,-1,.,.,.,.
CSc1nc(-c2ccc(Cl)cc2Cl)[nH]c(=O)c1C#N,i,-10,-8,25*,0,-4,50%*,i,-1.1,-8
Cc1ccsc1C(=O)NNC(=O)c1ccncc1,i,-11,0,.,1,.,.,.,.,.
O=S(=O)(c1cc(Br)ccc1Br)N1CCCCCC1,i,0,-7,25*,2,.,21%*,i,-1,-10
Cn1cnc([N+](=O)[O-])c1Sc1ccc(Br)cc1,i,6,-3,i,2,7,.,.,.,.
CCn1c(CNc2ccc(Cl)cc2)nnc1SCC(=O)OC1CCCCC1,i,-10,0,100*,-5,-1,18%*,i,-1.2,-8
CCOC(=O)c1c(C)c(C(=O)N2CCN(C(=O)c3ccco3)CC2)c(C)n1C,i,-10,1,100*,0,-3,i,i,-1,0
O=C(/C=C/c1ccc(Cl)cc1)NCCSc1ccccc1,i,-11,5,i,-1,-1,.,.,.,.
CCC(C)(C)n1nnnc1C(c1ccc2ncccc2c1)N1CCCCCC1 (configuration not stated),i,-5,3,i,5,-21,.,.,.,.
CCCCN(C(=O)C1=NN(c2ccccc2)C(=O)CC1)c1c(N)n(CC(C)C)c(=O)[nH]c1=O,i,3,1,.,4,.,.,.,.,.
